The values that follow come from PubChem BioAssay (NCATS).

A number with no mark means an inactive call. Inconclusive results are not listed. The list shows a part of the results. Active and inactive are the calls of the source. Unless noted, calls follow the shape of the dose curve; as a rule, active = well fitted curve in the direction sought with a large enough effect; inconclusive = small, poorly fitted or top-dose-only effect, or another doubt; inactive = no such curve, though single readings can be large; an effect the other way counts as inactive or inconclusive.

The target of experiment [1] is Vitamin D3 receptor (Homo sapiens) (UniProt P11473). Kind of experiment: qHTS for Inhibitors of the vitamin D receptor (VDR): Hit Validation in Primary Screen (AID 602199). Also: potency is read from the fitted curve at half-maximal effect. The following applies: VDR-coactivator inhibition assay, qHTS confirmation. In outline:
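Fluorescence polarization (Ex 620/Em 688 nm) of Alexa 647-SRC2-3 peptide with 800 nM VDR and 5 uM LG19078. Compounds at several concentrations, 2 h at room temperature.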
For orientation: In qHTS, concentration-response curves come from the screen itself.

For experiment [2] the target is unchanged. In words: qHTS for Inhibitors of the vitamin D receptor (VDR): Hit Validation using a Fluorescein Assay (AID 602200). Also: potency is read from the fitted curve at half-maximal effect. The following applies: VDR-coactivator binding, fluorescein fluorescence polarization. In outline:
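Fluorescence polarization: 1.5 uM VDR-LBD, 5 uM LG19078 and 5 nM fluorescein-labeled SRC2-3 peptide (final) with compounds, 2 h at room temperature. Read at Ex 495/Em 520 nm; peptide-only wells served as control.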

For experiment [3] the target is unchanged. Kind of experiment: qHTS for Inhibitors of the vitamin D receptor (VDR): Hit Validation using a Beta-Lactamase Assay (AID 602202). Also: potency is read from the fitted curve at half-maximal effect. To be noted: VDR beta-lactamase reporter cells, FRET ratio, cells co-treated with VDR agonist LG190178; series mostly up to 46.1 µM. The gist of the method:
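Stably transfected HEK293 cells expressing VDR-GAL4 DNA-binding domain fusion with UAS-driven beta-lactamase reporter, activated by agonist LG190178; compounds incubated 18 h, then FRET beta-lactam substrate 2 h; cleaved substrate read at 447 nm emission.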

A short description of experiment [4]: qHTS for Inhibitors of the vitamin D receptor (VDR): Hit Validation using a Cytotoxicity Assay (AID 602204).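 Also: cells co-treated with VDR agonist LG190178 at 300 nM; potency is read from the fitted curve at half-maximal effect; nearly all actives have a fitted effect of over 75% in size.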 To be noted: cytotoxicity counter-screen, cell viability; series mostly up to 48.3 µM. The gist of the method: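 Viability read-out: luminescent ATP quantification after 18 h compound exposure. Plated cells (20,000/well) had 4 h before dosing; reagent incubation 30 min. High-concentration cycloheximide marks full kill, DMSO no effect.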

Experiment [5] has as its target Rap guanine nucleotide exchange factor 3 (Homo sapiens) (UniProt O95398). In words: Confirmatory qHTS for agonist of cAMP-regulated guanine nucleotide exchange factor 3 (EPAC1) (AID 1645881).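 Also: EPAC1 catalysed release of BODIPY-GDP from Rap1B seen as fluorescence loss; 100% = effect of cAMP agonist control; nearly all actives have a fitted effect of over 75% in size.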 The following applies: EPAC1 Rap1B BODIPY-GDP exchange fluorescence; series mostly up to 154 µM.
The target in experiment [6] is Rap guanine nucleotide exchange factor 4 (Homo sapiens) (UniProt Q8WZA2). In words: Confirmatory qHTS for agonist of cAMP-regulated guanine nucleotide exchange factor 4 (EPAC2) (AID 1645884).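 Also: nucleotide exchange releases bodipy-GDP from Rap1 and this lowers its fluorescence; % is scaled to controls: 0 for no effect and ±100 for the full control effect; nearly all actives have a fitted effect of over 65% in size.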 To be noted: EPAC2 GEF activity, Rap1B-BODIPY-GDP fluorescence; series mostly up to 154 µM.
Chain of Rap guanine nucleotide exchange factor 4 (Homo sapiens) (Q8WZA2 whole entry, looked up): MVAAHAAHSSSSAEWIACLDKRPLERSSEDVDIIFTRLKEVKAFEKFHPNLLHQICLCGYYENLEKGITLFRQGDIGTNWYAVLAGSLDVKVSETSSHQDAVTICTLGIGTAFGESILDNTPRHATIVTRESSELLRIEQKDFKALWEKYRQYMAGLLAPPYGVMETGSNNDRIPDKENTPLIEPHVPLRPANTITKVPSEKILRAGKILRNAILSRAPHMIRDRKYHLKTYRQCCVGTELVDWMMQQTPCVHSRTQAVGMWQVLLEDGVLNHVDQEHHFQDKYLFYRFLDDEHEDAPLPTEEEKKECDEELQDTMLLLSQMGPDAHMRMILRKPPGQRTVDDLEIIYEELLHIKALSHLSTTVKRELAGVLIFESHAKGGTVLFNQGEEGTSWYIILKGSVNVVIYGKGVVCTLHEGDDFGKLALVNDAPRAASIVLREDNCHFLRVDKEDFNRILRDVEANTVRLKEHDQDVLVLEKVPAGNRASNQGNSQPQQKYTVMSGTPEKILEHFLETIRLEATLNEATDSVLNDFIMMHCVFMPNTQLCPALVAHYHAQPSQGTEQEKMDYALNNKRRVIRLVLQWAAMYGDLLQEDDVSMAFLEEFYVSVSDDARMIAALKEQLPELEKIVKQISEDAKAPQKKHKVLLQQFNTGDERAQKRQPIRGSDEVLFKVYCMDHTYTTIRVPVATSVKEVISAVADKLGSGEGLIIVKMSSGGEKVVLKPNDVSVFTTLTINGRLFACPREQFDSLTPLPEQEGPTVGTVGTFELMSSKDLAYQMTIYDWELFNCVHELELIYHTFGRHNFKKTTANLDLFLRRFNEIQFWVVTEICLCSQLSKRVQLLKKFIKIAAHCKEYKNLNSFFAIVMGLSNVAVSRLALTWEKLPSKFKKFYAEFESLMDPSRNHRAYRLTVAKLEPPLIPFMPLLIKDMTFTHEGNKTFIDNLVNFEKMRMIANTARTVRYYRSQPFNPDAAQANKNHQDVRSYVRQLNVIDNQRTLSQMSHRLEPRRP
Experiment [7] has the same target. Kind of experiment: Confirmatory qHTS for antagonist of cAMP-regulated guanine nucleotide exchange factor 4 (EPAC2) (AID 1645885). Also: nearly all actives have a fitted effect of over 25% in size. As to activity change, negative = inhibition: % is scaled to controls: 0 for no effect and ±100 for the full control effect. The following applies: EPAC2 Rap1B-BODIPY-GDP exchange fluorescence, biochemical; series mostly up to 12.7 µM.
In experiment [8] the target is Rap guanine nucleotide exchange factor 3 (Homo sapiens) (UniProt O95398). Kind of experiment: Counterscreen qHTS for antagonist of cAMP-regulated guanine nucleotide exchange factor 3 (EPAC1) (AID 1645888).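 Also: fluorescence loss as bound BODIPY-GDP is released from Rap1B; % of control where 0% means no effect.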 To be noted: Rap1B-BODIPY-GDP nucleotide exchange, fluorescence; series mostly up to 154 µM. The gist of the method: (§1)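 Rap1B–BODIPY-GDP (250 nM) with 50 uM GDP; compounds pin-transferred to 9.74 nM–152 uM final (activator) or from 7.32 nM upwards (inhibitor). Fluorescence Ex/Em 480/540 nm read at 5 and 30 min, then after adding cAMP or buffer, at room temperature.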
Chain of Rap guanine nucleotide exchange factor 3 (Homo sapiens) (O95398 whole entry, looked up): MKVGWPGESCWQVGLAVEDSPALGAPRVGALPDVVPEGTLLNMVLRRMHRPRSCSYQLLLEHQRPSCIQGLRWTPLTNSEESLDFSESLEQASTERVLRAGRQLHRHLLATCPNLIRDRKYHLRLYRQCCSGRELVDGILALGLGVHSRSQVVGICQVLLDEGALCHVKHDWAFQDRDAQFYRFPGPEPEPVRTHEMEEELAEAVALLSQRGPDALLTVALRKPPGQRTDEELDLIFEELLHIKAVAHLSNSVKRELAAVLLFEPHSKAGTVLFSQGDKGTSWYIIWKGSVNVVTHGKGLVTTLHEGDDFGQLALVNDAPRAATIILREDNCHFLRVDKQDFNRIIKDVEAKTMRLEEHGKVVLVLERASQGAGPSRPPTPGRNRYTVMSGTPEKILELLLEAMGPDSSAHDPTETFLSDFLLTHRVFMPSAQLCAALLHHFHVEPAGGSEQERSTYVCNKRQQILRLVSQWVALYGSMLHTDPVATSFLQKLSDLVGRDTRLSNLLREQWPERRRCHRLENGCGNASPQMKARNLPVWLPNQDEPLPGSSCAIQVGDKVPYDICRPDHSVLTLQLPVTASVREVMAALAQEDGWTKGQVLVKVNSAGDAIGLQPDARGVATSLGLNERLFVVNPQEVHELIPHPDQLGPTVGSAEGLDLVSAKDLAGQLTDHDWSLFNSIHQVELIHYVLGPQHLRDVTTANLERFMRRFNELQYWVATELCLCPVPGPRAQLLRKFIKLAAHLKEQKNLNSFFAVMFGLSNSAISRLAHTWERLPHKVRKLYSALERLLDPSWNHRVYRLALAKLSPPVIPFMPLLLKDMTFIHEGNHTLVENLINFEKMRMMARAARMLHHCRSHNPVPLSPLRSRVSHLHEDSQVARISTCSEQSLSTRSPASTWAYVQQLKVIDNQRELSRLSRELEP
On the technique in general: Counterscreens check selectivity or assay interference.

Experiment [9] shares this target. In words: Counterscreen qHTS for agonist of cAMP-regulated guanine nucleotide exchange factor 3 (EPAC1) (AID 1645889). Also: % of control where 0% means no effect; nearly all actives have a fitted effect of over 40% in size. To be noted: EPAC1 Rap1B-BODIPY-GDP exchange, fluorescence; series mostly up to 154 µM. In outline:
as §1

The target in experiment [10] is Tumor susceptibility gene 101 protein (Homo sapiens) (UniProt Q99816). In words: qHTS Assay for Iinhibitors of HIV-1 Budding by Blocking the Interaction of PTAP/TSG101: Hit Validation (AID 651600). Also: nearly all actives have a fitted effect of over 70% in size. Also: potency is read from the fitted curve at half-maximal effect. The following applies: PTAP peptide/TSG101 UEV interaction, biochemical assay; series mostly up to 57.5 µM. The gist of the method:
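Fluorescence polarization binding assay: Tsg101 binding domain (10 uM final) pre-dispensed with compounds, then FITC-labeled PTAP-motif peptide (50 nM final) added; 20 min at r.t. in HEPES pH 7.5 buffer with NaCl, Tween 20, EDTA, TCEP.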

The nature of experiment [11]: qHTS for Inhibitors of Plasmodium falciparum (GB4) proliferation (AID 504315).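 Also: 0% = DMSO vehicle and -100% = 0.29 µM artemisinin control; nearly all actives have a fitted effect of over 50% in size.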 The following applies: P. falciparum GB4 in erythrocytes, SYBR Green DNA, 72 h; series mostly up to 6.7 µM. In outline:
(§2)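 Erythrocytes infected with P. falciparum line (0.3% parasitemia, 2.5% hematocrit final) incubated with compounds 72 h at 37 °C, 5% CO2; SYBR Green lysis buffer added, fluorescence read next day. Normalized to 0.29 uM artemisinin and DMSO.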

Experiment [12] in a line: qHTS for Inhibitors of Plasmodium falciparum (CP250) proliferation (AID 504320).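 Also: plate controls were DMSO vehicle for no effect and 0.29 µM artemisinin control for full effect.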 To be noted: P. falciparum CP250 in erythrocytes, SYBR Green DNA, 72 h; series mostly up to 6.7 µM. The gist of the method: as §2
A short description of experiment [13]: AP1 Signaling Pathway (AID 357; active = well fitted curve in either direction with a large enough effect, not every such curve was filed as active;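 also: ME-180 reporter cells stimulated with EGF at its EC50 level; % is scaled to controls: 0 for no effect and ±100 for the full control effect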). To be noted: ME-180 AP-1-bla reporter, EGF-induced, beta-lactamase ratio, 5 h; at 7.69 µM (top of the series) unless noted. In outline: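 AP-1-bla ME-180 cells, Opti-MEM + 0.5% dialyzed FBS, plated overnight 37 °C. Cpd titration + EC50 EGF, 5 h 37 °C. CCF4 2.5 h RT; ex 405, em 460/530 ratio → %activity, AC50.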
Experiment [14] can be described thus: NFAT Signaling Pathway (AID 444; active = well fitted curve in either direction with a large enough effect, not every such curve was filed as active;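 also: carbachol stimulus at about its EC50 of 1 µM final; % is scaled to controls: 0 for no effect and ±100 for the full control effect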). To be noted: Jurkat NFAT-bla M1, carbachol, beta-lactamase ratio, 5 h; at 7.69 µM (top of the series) unless noted. In outline: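 Jurkat cells with NFAT-driven β-lactamase reporter and co-expressed M1 receptor, stimulated with carbachol (final 1 uM, ~EC50), compound titration, 5 h at 37 °C. CCF4 loaded 1 h at RT; 460/530 nm ratio gave %activity and AC50.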

Experiment [15] is described as follows: Stat Signaling Pathway (AID 446; active = well fitted curve in either direction with a large enough effect, not every such curve was filed as active;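 also: ME-180 cervical cancer cells given 40 pM IL-6 alongside compound; SIE-controlled beta-lactamase reporter measured as 460/530 nm FRET emission ratio; % is scaled to controls: 0 for no effect and ±100 for the full control effect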). The following applies: ME-180 SIE beta-lactamase reporter, IL-6 stimulated, 5 h; series mostly up to 7.69 µM. In outline:
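Screening format detects activators and inhibitors alike: ME-180 SIE-bla cells stimulated at 40 pM IL-6 for 5 hrs with compound, then dual-emission beta-lactamase read at 405 nm excitation.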

For experiment [16], the target named is Glucocorticoid receptor (Homo sapiens) (UniProt P04150). In words: GR-GFP Redistribution (AID 450;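 active = compounds whose dose series gives a full or clear partial fitted curve of increased nuclear translocation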; also: potency is read from the fitted curve at half-maximal effect). To be noted: U2OS GR-GFP nuclear translocation, laser cytometry, 2 h.
Chain of Glucocorticoid receptor (Homo sapiens) (P04150 whole entry, looked up): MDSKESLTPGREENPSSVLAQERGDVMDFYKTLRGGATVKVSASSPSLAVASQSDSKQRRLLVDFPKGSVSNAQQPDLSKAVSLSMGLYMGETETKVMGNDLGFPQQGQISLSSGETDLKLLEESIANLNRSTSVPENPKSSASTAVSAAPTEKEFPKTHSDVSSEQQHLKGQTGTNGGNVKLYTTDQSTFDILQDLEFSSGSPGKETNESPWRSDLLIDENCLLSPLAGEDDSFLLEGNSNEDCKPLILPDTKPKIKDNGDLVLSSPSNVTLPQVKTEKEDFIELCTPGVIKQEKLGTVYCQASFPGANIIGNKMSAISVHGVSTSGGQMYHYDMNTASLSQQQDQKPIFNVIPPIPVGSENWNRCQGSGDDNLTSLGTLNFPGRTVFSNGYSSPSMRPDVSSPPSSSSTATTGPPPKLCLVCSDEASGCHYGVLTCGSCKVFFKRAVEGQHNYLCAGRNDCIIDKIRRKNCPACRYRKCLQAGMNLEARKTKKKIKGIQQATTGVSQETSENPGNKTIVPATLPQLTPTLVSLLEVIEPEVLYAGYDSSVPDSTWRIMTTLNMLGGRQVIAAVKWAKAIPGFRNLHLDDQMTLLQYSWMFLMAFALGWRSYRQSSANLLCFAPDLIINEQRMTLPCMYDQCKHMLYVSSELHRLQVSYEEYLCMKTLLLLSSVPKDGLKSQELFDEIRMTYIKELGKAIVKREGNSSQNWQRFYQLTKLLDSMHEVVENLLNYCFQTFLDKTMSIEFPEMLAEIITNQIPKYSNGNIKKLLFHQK

Chain of Tumor susceptibility gene 101 protein (Homo sapiens) (Q99816 whole entry, looked up, the tested form may be a part): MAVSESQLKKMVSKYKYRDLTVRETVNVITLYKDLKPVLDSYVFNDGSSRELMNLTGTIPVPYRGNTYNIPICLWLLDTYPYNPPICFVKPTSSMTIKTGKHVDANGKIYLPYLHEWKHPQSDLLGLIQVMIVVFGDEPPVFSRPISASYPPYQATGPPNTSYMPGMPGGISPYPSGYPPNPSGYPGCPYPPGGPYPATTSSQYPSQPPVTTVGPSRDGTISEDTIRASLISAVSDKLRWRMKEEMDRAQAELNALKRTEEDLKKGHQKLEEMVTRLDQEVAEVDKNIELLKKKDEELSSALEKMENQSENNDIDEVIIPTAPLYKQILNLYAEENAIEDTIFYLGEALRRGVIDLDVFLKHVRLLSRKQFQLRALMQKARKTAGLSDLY
Chain of Vitamin D3 receptor (Homo sapiens) (P11473 whole entry, looked up): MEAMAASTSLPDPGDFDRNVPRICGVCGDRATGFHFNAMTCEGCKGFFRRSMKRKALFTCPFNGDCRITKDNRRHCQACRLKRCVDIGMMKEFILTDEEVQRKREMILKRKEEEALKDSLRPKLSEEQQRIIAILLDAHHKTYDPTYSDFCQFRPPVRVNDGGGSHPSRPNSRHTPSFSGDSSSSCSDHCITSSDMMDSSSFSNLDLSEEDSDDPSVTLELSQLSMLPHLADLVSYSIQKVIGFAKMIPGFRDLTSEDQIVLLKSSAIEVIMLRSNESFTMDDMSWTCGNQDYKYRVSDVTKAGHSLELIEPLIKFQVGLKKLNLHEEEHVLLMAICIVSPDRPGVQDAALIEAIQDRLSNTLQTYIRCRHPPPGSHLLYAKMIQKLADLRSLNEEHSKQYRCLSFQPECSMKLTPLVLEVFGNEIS

As for `O=C(Nc1ccccc1Cl)/C(Cl)=C(\Cl)S(=O)c1ccccc1` (configuration not stated), the Potency in experiment [1] is 3.36 µM (active); in experiment [2], 3.16 µM (active); in experiment [3], 3.66 µM (active); in [4], 20.6 µM (active). Besides, the Potency result in experiment [5], in [6], in [7], in experiment [8] and in experiment [9] was “inactive” throughout.
As for `COC(=O)c1cc2c(N)c(C(=O)c3ccc(Cl)cc3)sc2nc1C(OC)OC`, the Potency result in experiment [10], in experiment [5] and in experiment [7] was “inactive” each time. For the same molecule, the activation was 5.58% [at 17.1 µM, percent relative to cAMP agonist control] in experiment [6] and 42.3% [at 30.8 µM] in [9]. Further, the activity change, negative = inhibition in experiment [8] is -4.3% [at 30.8 µM].
Consider `C=CCn1c(=O)/c(=C/c2ccc(C)o2)s/c1=C(/C#N)C(=O)c1ccccc1`, for which the Potency in experiment [10] was 18.3 µM (active). Further, the Potency entry in [5] and in [7] was “inactive” throughout. For the same molecule, the activation in experiment [6] was 3.1% [at 17.1 µM, percent relative to cAMP agonist control]; in [9], 34.7% [at 30.8 µM]. Moreover, in experiment [8], the activity change, negative = inhibition is -7.69% [at 30.8 µM].
For the molecule `O=C1NC[C@H](Cc2ccc(O)cc2)N(C[C@@H]2CCCN2C[C@H](Cc2ccc(O)cc2)N2C[C@H](Cc3ccccc3)N(CC3CCCCC3)C(=O)C2=O)C1=O`, the Potency entry in [5] and in experiment [7] was “inactive” each time. The activation was -4.51% [at 17.1 µM, percent relative to cAMP agonist control] in experiment [6] and 17.8% [at 30.8 µM] in experiment [9]. Further, the activity change, negative = inhibition in experiment [8] is -13.5% [at 30.8 µM].
With `CC1(OC(=O)C2CCCC2)C(=O)C=C2C=C(c3ccsc3)N(Cc3ccco3)C=C2C1=O` (configuration not stated), the molecule was called inactive in experiment [11] and in experiment [12]. In addition, the Potency entry in experiment [5], in experiment [6], in [7] and in experiment [8] was “inactive” throughout.
`CC(C)OC(=O)C(C#N)c1nc2ccccc2nc1N1CCCC1` (configuration not stated): the activity change, negative = inhibition in experiment [13] is 8.73% [at 17.2 µM]; in experiment [14], -13.2% [at 17.2 µM]; in experiment [8] it was -19.9% [at 30.8 µM]. In experiment [15], the molecule was called inactive. Also, the Potency in [16] is over 20.6 µM. The Potency entry in experiment [5] and in experiment [7] was “inactive” in each case. The activation is 3.69% [at 17.1 µM, percent relative to cAMP agonist control] in experiment [6] and 3.58% [at 30.8 µM] in experiment [9].
With `COc1ccccc1C(=O)Nc1nnc(SCc2cc(=O)c3ccccc3[nH]2)s1`, the Potency entry in [5], in experiment [6], in [8] and in experiment [9] was “inactive” in each case. The outcome in experiment [7] was “inactive [at 12.7 µM]”.
In the case of `Cc1c2ccccc2nc2c(F)c(NC(C)C)c(F)c(F)c12`, the Potency entry in [10], in [5], in experiment [6], in experiment [7] and in experiment [8] was “inactive” throughout.
`O=[N+]([O-])c1ccc(Sc2cccc[n+]2[O-])c2nonc12`: the Potency in experiment [10] was 18.3 µM (active). The Potency result in experiment [5] and in experiment [7] was “inactive” throughout. The activation in experiment [6] is 3.05% [at 17.1 µM, percent relative to cAMP agonist control]; in experiment [9] it was 9.42% [at 30.8 µM]. In experiment [8], the activity change, negative = inhibition was -8.92% [at 30.8 µM].
With `CCCCN1CC(c2nc3ccccc3n2CCCCOc2cc(C)cc(C)c2)CC1=O` (configuration not stated), the Potency result in experiment [5], in experiment [6], in experiment [7], in experiment [8] and in experiment [9] was “inactive” throughout.
